From PubChem BioAssay
This excerpt belongs to a sample that is enriched for hits.
ST2 inh: blocks human ST2 binding to IL-33; Q01638; AlphaLISA ST2-Fc/biotin-IL-33 interaction, 1 h; inhibition, % for hits at 17 µM; 2.3% of 78,000 active; in the data active means inhibition above about 30%
Target sequence (Q01638 whole entry, looked up): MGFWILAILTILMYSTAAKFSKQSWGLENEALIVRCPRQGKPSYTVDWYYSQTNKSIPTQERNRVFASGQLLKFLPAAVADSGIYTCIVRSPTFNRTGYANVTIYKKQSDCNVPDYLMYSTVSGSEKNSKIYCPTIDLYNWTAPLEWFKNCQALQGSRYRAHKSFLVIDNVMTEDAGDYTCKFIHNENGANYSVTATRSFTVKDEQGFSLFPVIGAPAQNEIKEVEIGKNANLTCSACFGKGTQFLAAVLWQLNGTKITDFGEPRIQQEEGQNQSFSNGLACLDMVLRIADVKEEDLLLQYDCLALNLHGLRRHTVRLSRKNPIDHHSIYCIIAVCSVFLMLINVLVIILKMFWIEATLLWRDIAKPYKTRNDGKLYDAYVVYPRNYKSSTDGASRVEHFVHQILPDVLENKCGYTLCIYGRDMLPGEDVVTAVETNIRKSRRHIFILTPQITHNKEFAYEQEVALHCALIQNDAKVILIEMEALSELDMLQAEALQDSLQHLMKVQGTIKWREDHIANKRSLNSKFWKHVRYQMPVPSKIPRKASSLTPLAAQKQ
Large screens that a line does not name were inactive.

Cc1ccc(OCC(=O)NC2CCCC2)cc1C	none
CC(=O)Oc1ccc2c(=O)c(Oc3ccccc3)coc2c1C	none
COc1ccc(/C=c2\sc3n(c2=O)CN(c2ccc(C(C)=O)cc2)CN=3)cc1	none
CCc1nc(SCC(=O)Nc2ccc(OC)cc2)c(C#N)cc1C	none
CCC(=O)NC(N)=Nc1nc(C)c2cc(C)ccc2n1	none
CCOc1ccc(N=c2scc(-c3ccc(F)cc3)n2CCCO)cc1	ST2 inh 40.0%
CC1CC(O)(C#N)C(C)CN1C (stereo not given)	none
O=C(c1cc(-c2ccncc2)nc2ccccc12)N1CCCCC1	none
COC(=O)C1C(=O)C2=C(CC1C)NC(C)=C(C(=O)OC1CCCCCC1)C2c1cccs1 (stereo not given)	none
CC1(C)ON=C(c2ccccc2)C1=O	none
CCOC(=O)C1CCN(Cc2nnc(CC3CCNCC3)n2C)CC1	none
COc1ccccc1/C=C1\SC(N2CC(C)OC(C)C2)=NC1=O (stereo not given)	none
OCCn1c(-c2ccc(I)cc2)csc1=Nc1ccccc1	ST2 inh 42%
CSCC[C@@H](C(=O)NCc1ccco1)N1Cc2ccccc2C1=O	none
O=c1oc(-c2ccc(Oc3ccccc3)cc2)nc2ccccc12	none
CC(C)c1nccn1CCCNC(=O)c1ccc(N(C)C)nc1	none
CN(C)C(=O)c1nn(Cc2ccccc2)c2c1CN(C/C=C/c1ccccc1)CC2	none
CCOc1ccc(NC(=O)Cc2ccc(F)cc2)cc1	none
COc1cc(OC)cc(-n2c(=O)c3sccc3n(CC(N)=O)c2=O)c1	none
CCOC(=O)C1CCN(C(=O)C2c3ccccc3Oc3ccccc32)CC1	none
O=[N+]([O-])c1ccc(C2Nc3c(cccc3[N+](=O)[O-])C3C=CCC32)cc1 (stereo not given)	ST2 inh 45.0%
CN1C(=O)N(CCCc2ccncc2)C(=O)C12CCN(Cc1cc3ccccc3o1)CC2	none
COc1ccccc1C(=O)Nc1ccc(Cl)c(Cl)c1	none
COc1ccccc1NC(=O)C1=C(C)Nc2nnnn2C1c1ccc(OC)c(OC)c1 (stereo not given)	none
Cn1c(=O)c2c(nc3n(CCCO)c(-c4ccc(F)cc4)cn23)n(C)c1=O	none
CN1C(=O)c2ccc(NC(=O)c3ccc(S(=O)(=O)N4CCc5ccccc54)cc3)cc2C1=O	none
O=C(c1ccccc1)c1ccc(N2CCN(C(=O)c3cccc(F)c3)CC2)c(F)c1	none
CCSC1=N/C(=C\c2ccc3c(c2)OCO3)C(=O)S1	ST2 inh 55.0%
COc1ccc(CNC(=O)[C@H]2O[C@H](CCN3CCN(c4ccccc4)CC3)CC[C@@H]2O)cc1	none
CCOc1ccc2c(=O)c(Oc3ccc(OC)cc3)c(C(F)(F)F)oc2c1	none
Clc1ccccc1/C=C/C=Nc1ccc(N2CCOCC2)cc1	ST2 inh 38.0%
Cc1ccccc1C(=O)N1CCN(c2ccc([N+](=O)[O-])c(NC(C)c3ccccc3)c2)CC1 (stereo not given)	ST2 inh 38%
Cc1cc(NC(=O)c2ccc(Br)cc2)nc2c1c(=O)oc1ccccc12	none
Cc1c(-c2nc3ccccc3c(=O)o2)cccc1[N+](=O)[O-]	ST2 inh 30%
O=C(Nc1ccc(S(=O)(=O)Nc2nccs2)cc1)C1COc2ccccc2O1 (stereo not given)	none
CC(=O)Nc1ccc(/C=C2/OC(=O)c3c2cc(C)[nH]c3=O)cc1	ST2 inh 46.0%
O=C(NCCSc1c[nH]c2ccccc12)c1ccccc1I	none
CC(=O)N1c2c(cc(Br)cc2S(=O)(=O)CCC(=O)NC2CCCC2)CC1C (stereo not given)	none
Clc1ccccc1Cn1c(CSC2=NCCN2)nc2ccccc21	none
CCOC(=O)c1c(-c2ccccc2)csc1NC(=O)c1cc(-c2ccco2)on1	none
COc1ccc(C2C(C#N)=C(N)Oc3n[nH]c(-c4ccc5ccccc5c4)c32)cc1OC (stereo not given)	none
OCCn1c(-c2ccc(F)cc2)csc1=Nc1ccccc1	ST2 inh 36.0%
COC(=O)Cc1cc(C2CCN(C(=O)c3cccnc3SC)CC2)n[nH]1	none
Cc1nc(SCC(=O)N2CCCCC2)c2c(=O)n(C)c(=O)n(C)c2n1	none
COc1ccccc1Oc1ncccc1CNC(=O)c1ccc(C)n(C)c1=O	none
C=CCNc1nc2ccccn2c(=O)c1/C=C1\SC(=O)N(CCC)C1=O	none
Cc1ccc(C(=O)N[C@@H]2C=C(C(=O)NCCC(N)=O)C[C@@H](O)[C@@H]2O)cc1	none
COc1ccc(-c2csc(/C(C#N)=C/c3ccc(Br)o3)n2)cc1	ST2 inh 42%
COc1ccccc1N1CCN(CC(O)COc2ccc(Cl)cc2)CC1 (stereo not given)	none
COc1cc(Cl)cc2cc(C(=O)N3CCCC4(CC3)CNC(=O)O4)oc12 (stereo not given)	none
CCn1ncc(S(=O)(=O)N2CCCC(c3nn(C)c(=O)n3CC)C2)c1C (stereo not given)	none
COCC(NC1CCC2(CCNCC2)CC1)c1ccccn1 (stereo not given)	none
C1CCCCCC2(CCCCC1)OCC(CN1CCCC1)O2 (stereo not given)	none
CSc1ccc(CNC(C)c2cnc(-c3ccncc3)nc2C)cc1 (stereo not given)	none
CS(=O)(=O)N1CCN(c2ccc([N+](=O)[O-])c(NCCN3CCOCC3)c2)CC1	none
CC(=O)Nc1ccc(S(=O)(=O)Nc2nc3ccccc3nc2Nc2cccc(O)c2)cc1	none
O=C(OCc1cnc(-c2ccccc2)o1)c1ccco1	none
